Compound activity from PubChem BioAssay.
IL1B secr inh: qHTS for Inhibitors of Inflammasome Signaling: IL-1-beta AlphaLISA Primary Screen. THP-1 LPS/ATP IL-1B secretion, AlphaLISA, 16 h; stronger effect = lower value. activity change, % at 57.5 µM. hit rate 4.7% among 360,000. AID 743279, 2014; in the data active means activity change below about -50%; inconclusive means mostly about -30% to -49%; further: on the % scale 0 is the no-effect control and ±100 the full control effect
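THP-1 cells pretreated 1 hr with compounds (up to 57.5 uM final), then stimulated with LPS (250 ng/mL final) plus ATP (1.25 mM final); secreted IL-1B measured by AlphaLISA after 16 hr, decreased signal indicating inhibition.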
ASM inhibitor: Inhibitors of Secretory Acid Sphingomyelinase (S-ASM): qHTS; Sphingomyelin phosphodiesterase (Homo sapiens), P17405; placental ASM, HMU-PC fluorogenic substrate, 60 min; Potency, µM (highest dose often 57.5 µM), inactives show at the top dose activity change, negative = inhibition, actives largely listed as inhibitors; hit rate 0.006% among 340,000; AID 504937, 2011; further: potency means the concentration at half of the fitted maximal effect
Target sequence (P17405 47-631 limits assumed): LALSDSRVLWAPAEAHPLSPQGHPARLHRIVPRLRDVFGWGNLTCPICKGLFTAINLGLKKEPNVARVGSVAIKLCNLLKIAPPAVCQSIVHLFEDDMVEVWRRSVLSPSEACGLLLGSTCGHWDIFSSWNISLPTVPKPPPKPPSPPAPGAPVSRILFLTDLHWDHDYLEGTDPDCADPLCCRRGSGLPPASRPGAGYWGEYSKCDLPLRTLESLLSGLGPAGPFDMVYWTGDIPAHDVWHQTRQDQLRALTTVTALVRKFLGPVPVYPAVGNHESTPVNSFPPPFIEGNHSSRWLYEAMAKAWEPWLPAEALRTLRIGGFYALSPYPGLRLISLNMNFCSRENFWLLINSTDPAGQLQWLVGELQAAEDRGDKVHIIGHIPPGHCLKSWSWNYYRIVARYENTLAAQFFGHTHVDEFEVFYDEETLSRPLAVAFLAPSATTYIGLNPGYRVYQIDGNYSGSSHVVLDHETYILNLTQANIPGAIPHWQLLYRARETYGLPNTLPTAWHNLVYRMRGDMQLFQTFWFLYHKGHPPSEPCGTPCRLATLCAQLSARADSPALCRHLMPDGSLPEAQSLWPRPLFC
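Fluorogenic HMU-PC substrate (9 uM final) is turned over by placental ASM in 60 min at 37 C after a 10 min compound preincubation. Reaction ended by alkaline stop (pH 10), with fluorescence read at 386/447 nm.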
DT40 TDP1 no CPT: qHTS for Inhibitors of human tyrosyl-DNA phosphodiesterase 1 (TDP1): qHTS in cells in absence of CPT; DT40 Tdp1-/- hTDP1 cells, no CPT, ATP luminescence, 48 h; Potency, µM (top dose mostly 46.2 µM), for the others: at the highest dose activity change, negative = growth inhibition, most hits filed as inhibitors; hit rate 15% among 420,000; further: potency means the concentration at half of the fitted maximal effect; on the % scale 0 is the no-effect control and ±100 the full control effect; nearly all actives have a fitted effect of over 55% in size
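No-CPT arm: Tdp1-/-;hTDP1 DT40 cells (400/well) plus compounds, incubated ≥48 hr at 37 °C. Readout CellTiter-Glo luminescence.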
DT40 TDP1 CPT: qHTS for Inhibitors of human tyrosyl-DNA phosphodiesterase 1 (TDP1): qHTS in cells in presence of CPT | chicken DT40 Tdp1-/-;hTDP1 cells + 20 nM CPT, ATP luminescence, 48 h | Potency, µM (titrated, usually from 46.2 µM), for inactives: at the highest dose activity change, negative = growth inhibition, most hits filed as inhibitors | hit rate 12% among 420,000 | AID 686979, 2013; further: potency means the concentration at half of the fitted maximal effect; on the % scale 0 is the no-effect control and ±100 the full control effect; nearly all actives have a fitted effect of over 55% in size
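Chicken DT40 Tdp1-/- cells stably complemented with human TDP1 were seeded at 400 cells/well in medium containing 20 nM camptothecin, exposed to pin-transferred compounds, and grown at 37 °C for at least 48 hr. Viability was read as ATP luminescence.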
HepG2 viability: qHTS for Inhibitors of TGF-b: Cytotox Counterscreen | hit rate 0.76% among 410,000 | HepG2 CAGA-GFP viability, ATP luminescence, 18 h | Potency, µM (series often up to 46.1 µM), for inactives: top-dose activity change, negative = cytotoxicity, usual class: cytotoxic; further: potency means the concentration at half of the fitted maximal effect
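CellTiter-Glo luminescence gave cytotoxicity after 18 hours at 37 degrees C. The cells were HepG2 CAGA-GFP in 1% FBS DMEM, stimulated with 500 pg/mL TGF-beta after compound addition. %Activity was normalised to no-cell wells (complete cell-killing) and DMSO (no toxicity), and curves were fitted and classified.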
TGFb SMAD3 inh: qHTS for Inhibitors of TGF-b; HepG2 CAGA-GFP TGF-b/SMAD3 reporter, GFP fluorescence, 18 h; TGF-beta stimulated, 500 pg/mL final; Potency, µM (highest dose often 46.1 µM), inactives show at the highest dose activity, negative = inhibition, hits mostly inhibitors; hit rate 1.2% among 410,000; further: potency means the concentration at half of the fitted maximal effect; on the % scale 0 is the no-effect control and ±100 the full control effect; nearly all actives have a fitted effect of over 65% in size
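Cell-based qHTS in HEPG2 carrying a CAGA-GFP Smad reporter; compounds added before 500 pg/mL final TGF-beta, 18 h incubation at 37 degrees C, GFP fluorescence quantified per cell by imaging cytometry.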
Starred values were filed as active, the others as inactive; ? = inconclusive; . = no result shown. Rows were chosen to be rich in hits. Some 19% of all compounds tested hit in one or more screens of this group. Unless noted, the call rests on the fitted dose curve; in most records, active means well fitted curve in the direction sought with a large enough effect; inconclusive means small, poorly fitted or top-dose-only effect, or another doubt; inactive means no such curve, though single readings can be large; an effect the other way counts as inactive or inconclusive.

SMILES	IL1B secr inh	ASM inhibitor	DT40 TDP1 no CPT	DT40 TDP1 CPT	HepG2 viability	TGFb SMAD3 inh
CCC(C)NC(=S)Nc1ccc(F)cc1 (stereo unspecified)	0	0%	-22%	-23%	-6%	-22%
Clc1ccc(CNc2ncnc3onc(-c4ccc(Cl)cc4)c23)cc1	.	.	18µM*	?	-27%	?
O=C(Nc1ccc(Br)cc1F)c1cc(S(=O)(=O)NCc2ccc(F)cc2)ccc1F	.	.	?	-11%	-32%	1%
Cc1ccc(C(=O)NCC(c2ccco2)N2CCc3ccccc32)cc1 (stereo unspecified)	?	-1%	13µM*	10µM*	-25%	-7%
Cc1cccc(NC(=S)N/N=C(\c2ccccc2)C(C)C)c1	9	-3%	5.8µM*	?	0%	7%
CN(Cc1cnn(Cc2ccccc2)c1)C(=O)c1cccc(S(=O)(=O)N2CCOCC2)c1	54	2%	5.8µM*	7.3µM*	-1%	-15%
Cc1nonc1CN(C)C(=O)CC1C(=O)NCCN1Cc1ccc(F)c(F)c1 (stereo unspecified)	19	4%	-6%	-10%	-12%	-1%
Cc1cnc(NS(=O)(=O)c2ccccc2)c(C)n1	0	5%	16%	1%	-1%	4%
COc1cccc(NS(=O)(=O)c2ccc3c(c2)N(C)C(=O)CC(=O)N3C)c1	.	.	-17%	-3%	-3%	-7%
C[C@@H](NCCCc1cccc(C(F)(F)F)c1)c1cccc2ccccc12	.	.	8.4µM*	9.4µM*	13µM*	?
CCOC(=O)c1c(C)c(-c2ccccc2)n(CC(=O)Nc2cc(OC)cc(OC)c2)c1C	.	.	?	?	-31%	?
O=C(c1cccc(S(=O)(=O)NCc2ccccc2)c1)N1CCN(c2ccccc2)CC1	27	-3%	5.2µM*	6.5µM*	-22%	?
CCCCCC(=O)O/N=C(\C)c1ccn(S(=O)(=O)c2ccccc2)c1	1	-3%	-89%	15µM*	3%	3%
COc1ccc(OCC(=O)N2N=C(C)CC2(O)C(F)(F)F)cc1 (stereo unspecified)	-8	0%	-14%	-9%	1%	8%
COc1ccc(C(=O)NCC(c2ccc3c(c2)OCO3)N2CCN(c3ccc(F)cc3)CC2)cc1 (stereo unspecified)	.	.	1.6µM*	3.3µM*	-25%	?
COCCNc1nnc(SCC(=O)Nc2cc(-c3ccccc3)nn2-c2ccccc2)s1	-3	.	16µM*	26µM*	-24%	?
Cc1ccc(CCNC(=O)c2ccc3c(c2)N(Cc2ccccc2F)C(=O)c2ccccc2S3=O)cc1 (stereo unspecified)	.	.	?	?	-1%	22%
Cc1ccc2onc(CC(=O)O)c2c1	-1	0%	-6%	-8%	4%	-2%
O=C(CCc1ccccc1)N1CCN(c2ccc(F)cc2)CC1	6	-3%	-16%	-21%	-14%	9%
COc1ccc(C2=Nc3ccccc3N(C(=O)c3ccncc3)C2C(=O)NC(C)(C)C)cc1 (stereo unspecified)	0	.	-20%	-5%	.	.
O=C(Nc1cccnc1Cl)C1CCCN(c2ncnc3c2nc2n3CCCCC2)C1 (stereo unspecified)	0	-1%	?	?	2%	14%
CC1CCCCC1NCc1cccc([N+](=O)[O-])c1 (stereo unspecified)	?	-2%	5%	?	1%	2%
O=C(NCc1ccc(F)cc1)C1CCCN1S(=O)(=O)c1ccccc1C(F)(F)F (stereo unspecified)	2	-3%	?	13µM*	0%	-4%
O=C(COC(=O)c1ccc(Cl)c(Cl)c1)NC1CCCC1	-7	0%	-5%	-23%	-13%	0%
COc1ccccc1-c1nnc(SC(C(=O)c2c[nH]c3ccccc23)c2ccccc2)n1C (stereo unspecified)	-51*	-18%	16µM*	21µM*	-24%	?
SMILES	IL1B secr inh	ASM inhibitor	DT40 TDP1 no CPT	DT40 TDP1 CPT	HepG2 viability	TGFb SMAD3 inh
O=C(COC(=O)/C=C/c1ccc(Cl)c(Cl)c1)NC1CCS(=O)(=O)C1 (stereo unspecified)	0	0%	18µM*	10µM*	-8%	-13%
O=C(Nc1ccnn1C1CCN(C(=O)c2cc(Cl)ccc2F)CC1)C1CCOC1 (stereo unspecified)	22	1%	-1%	-2%	-4%	-6%
Cc1cccc(-c2nn(-c3ccccc3)cc2C(=O)N2CCN(C3CCS(=O)(=O)C3)CC2)c1 (stereo unspecified)	2	7%	-6%	-4%	-4%	-7%
N#CCCN(Cc1ccccc1)C(=S)NC(=O)c1ccccc1	27	5%	9.2µM*	9.2µM*	0%	-25%
CC(NC(=O)c1cccnc1)C(c1ccccc1)N1CCN(C)CC1 (stereo unspecified)	19	-2%	7%	1%	-2%	-5%
COc1cccc(OC)c1C(=O)Nc1ccccc1N1CCCCC1	-51*	-3%	?	?	4%	?
CCOC(=O)c1scc(-c2ccc(C)cc2)c1S(=O)(=O)Nc1ccc(OC)c(Cl)c1	.	.	15µM*	16µM*	-35%	?
CCOc1ccc(-n2c(C)cc(C(=O)CCl)c2C)cc1	-99*	-3%	4.6µM*	2.9µM*	-96%	13µM*
COc1ccccc1-c1ccc2c(c1)C(C)(Cc1cccc(F)c1)C(=O)N2 (stereo unspecified)	42	.	?	?	-23%	?
O=C(NCc1ccccc1F)C(=O)NCC1CCCN1S(=O)(=O)c1ccccc1 (stereo unspecified)	-4	1%	?	?	-3%	0%
CN1C(=O)/C(=C2\SC(N)=NC2=O)c2ccccc21	-18	-8%	26µM*	18µM*	-41%	1%
